# ALR H2O2 inh: inhibitors of human sulfhydryl oxidase ALR. 3.8% of 290,000 active. P55789. purified ALR, DTT oxidation, H2O2 HRP-luminol luminescence. inhibition, % (test concentration not listed);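 active = mean replicate inhibition above about 79%, with every replicate also reaching it, limit read from the data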
# Target sequence (P55789 whole entry, looked up): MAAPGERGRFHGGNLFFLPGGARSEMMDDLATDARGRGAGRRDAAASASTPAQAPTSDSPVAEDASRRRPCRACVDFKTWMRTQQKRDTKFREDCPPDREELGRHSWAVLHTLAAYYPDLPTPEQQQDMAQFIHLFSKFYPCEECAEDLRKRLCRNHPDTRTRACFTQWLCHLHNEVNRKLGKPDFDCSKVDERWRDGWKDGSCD
# PfM18AAP inh: PfM18AAP enzyme inhibition; recombinant PfM18AAP, H-Glu-NHMec fluorogenic cleavage; 1.2% of 290,000 active; inhibition, % at 7.35 µM;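 active = inhibition above the campaign mean inhibition over all tested compounds plus 3 SD, cut at about 28% in these data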;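 also: 0% = plate median of test compound wells and 100% = 2 mM ZnCl2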
# HIF act: HIF pathway transcriptional activation; U2OS HRE-luciferase reporter, luminescence; normalized: DMSO 0%, desferrioxamine 100%; 0.32% of 300,000 active; activation, % at 7.5 µM (by protocol);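 active = mean activation of at least 10% of the iron chelator positive control signal, with at least half of replicates also reaching 10%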
# Mot1-301 SUMO: SUMOylation pathway inhibition by Mot1-301 growth rescue; S. cerevisiae Mot1-301 growth rescue, ATP luminescence, 38.5C; percent above DMSO median, 100 means doubled; growth rescue, % at 18.8 µM; 1% of 320,000 active; AID 2716;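 active = every valid replicate shows activation above 250% relative to neutral control wells; inactive = the rest, any valid replicate at or below 250%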;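 also: OY570 slx delta 5 strain wells were the positive control but not used for scaling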
# Yeast Mot1 SUMO: yeast SUMO pathway inhibition in dose response. shares compounds with Mot1-301 SUMO. S. cerevisiae Mot1-301 galactose growth, ATP luminescence, 24 h; -100 = growth of slx-deleted rescue strain. growth activity, percent, % at 42 µM. 2,300 tested, under 10 active;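 active = Signal drops as the depositor expects, and the fitted half-maximal dose is no more than ten times the top valid tested dose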;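 also: more negative values mean stronger growth rescue toward the control strain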
# Starred values were filed as active, the others as inactive; . = no result given; + = active, no number; [ ] = dose if it differs, or a comment. Shown are actives, neighbours in structure and some others; about 5.3% of the full set was active somewhere.
SMILES,ALR H2O2 inh,PfM18AAP inh,HIF act,Mot1-301 SUMO,Yeast Mot1 SUMO
Cc1cc([N+](=O)[O-])ccc1NC(=O)CSc1nccc(=O)[nH]1,-19,-5,0,378*,0
Cc1cc(Cl)c2oc(C(=O)NC3CCC(O)CC3)c(C)c2c1 (stereo not given),.,0,-2,+,0
COc1cc(SC)ccc1C(=O)N1CCCCCC1,-1,3,0,+,0
CN(C(=O)c1ccc2nc(N)sc2c1)c1ccccc1,-1,7,-1,-19,.
CC1(C(=O)N2CCN(C(=O)c3ccco3)CC2)CC1(Br)Br (stereo not given),1,6,0,1,.
CSCC[C@H](NC(=O)CC(C)(C)C)c1nc2ccccc2[nH]1,-9,1,0,422*,1
COc1cc(NC(=S)N2CCN(C(=O)C3CCCO3)CC2)c(OC)cc1Cl (stereo not given),-39,15,0,370*,1
O=C(c1cccs1)N1CCCC(c2nc3c(nnn3Cc3c(Cl)cccc3Cl)c(=O)[nH]2)C1 (stereo not given),-6,1,1,15,.
CC1CC(c2ccccc2)NS(=O)(=O)O1 (stereo not given),-1,-2,1,518*,0
COc1cc(OC)c(NC(=O)CN(C)S(=O)(=O)c2ccc(-c3ccc(=O)[nH]n3)s2)cc1Cl,-12,1,0,-9,.
Cc1ccc(N(CC(=O)NC2CCCC2)C(=O)c2c(C)noc2C)cc1C,.,-6,1,-9,.
CSc1nc(C)cc(Oc2ccc(=O)n(C)n2)n1,-6,1,0,-4,.
COc1ccc2nc(NC(=O)c3cc(S(=O)(=O)N4CCOCC4)ccc3C)sc2c1,-8,-5,0,529*,0
Cc1ccc(CSCCNC(=O)c2ccc(NS(C)(=O)=O)cc2)cc1,-63,4,0,453*,0
COc1cccc(N=CC2=C(O)CCCC2=O)c1,-4,2,1,-9,.
COCCCNC(=O)c1cc2cc([N+](=O)[O-])cc(OC)c2oc1=O,1,11,0,406*,1
CN(C)C(=O)NC(O)C(Cl)Cl (stereo not given),0,8,0,6,.
O=C(NNC(=O)c1cccs1)c1ccc(Cl)c(S(=O)(=O)N2CCCC2)c1,8,.,.,2,.
O=C(CN1CCN(c2ccccc2)CC1)N1CCc2ccccc21,71,-4,1,10,.
Cc1ccc(C2=NN(CC(=O)NCc3cccs3)C(=O)CC2)cc1,-6,5,0,399*,0
CCC(C)n1ncn(-c2ccc(N3CCN(c4ccc(OCC5COC(Cn6cncn6)(c6ccc(Cl)cc6Cl)O5)cc4)CC3)cc2)c1=O (stereo not given),-9,-4,0,271,.
CCOC(=O)c1sc2ncn(C(CC)C(=O)OCC)c(=O)c2c1C (stereo not given),-7,-3,0,592*,0
OC(COc1ccccc1)Cn1c2ccccc2c2ccccc21 (stereo not given),1,5,1,374*,-1
CCOc1ccc(NC(=O)Cn2cncc2-c2ccc([N+](=O)[O-])cc2)cc1,-3,7,0,44,.
CCOC(=O)C1CCN(C(=O)c2ccc3c(c2)NC(=O)/C(=C/c2ccccc2)S3)CC1,-19,-5,0,405*,-1
SMILES,ALR H2O2 inh,PfM18AAP inh,HIF act,Mot1-301 SUMO,Yeast Mot1 SUMO
O=c1cc(NS(=O)(=O)c2ccccc2)nc(SCc2ccc(Cl)cc2)[nH]1,1,-6,.,-13,.
CC(=O)c1ccc(N2CCN(C(=O)CCC(=O)c3cccs3)CC2)cc1,.,3,-2,-17,.
CC(=O)Nc1c(O)nc(SCC(=O)Nc2nnc(SCc3ccccc3)s2)[nH]c1=O,74,13,0,-7,.
O=C(O)c1ccc(OCC(O)Cn2c3ccccc3c3ccccc32)cc1 (stereo not given),55,-1,-1,7,.
O=C(CSc1ncnc2nc[nH]c12)Nc1ccccc1C(F)(F)F,-2,4,0,727*,0
O=C(Nc1ccc(Cl)cc1)C1=Cc2ccccc2OC1,-23,6,2,594*,-3
Oc1cccc(/C=N/N2CCN(c3ccccn3)CC2)c1,.,1,1,547*,0[21 µM]
Cc1ccc(NC(=O)Cc2nnc(SCC(=O)NC3=NCCS3)n2C)cc1,1,-13,0,-12,.
CN(C)c1nc(F)c(F)c(S(=O)(=O)c2ccccc2)c1F,-1,-5,1,-15,.
Cc1cc(C)n(C(=O)c2ccccc2[N+](=O)[O-])n1,-6,-9,-2,438*,0
Cc1cccc(NC(=O)CSCC(=O)N2CCN(C(=O)c3ccco3)CC2)c1,.,.,.,0,.
Nc1nc2ccc([N+](=O)[O-])cc2[nH]1,0,-2,0,9,.
CCOc1ccc2nc(N(CCN(CC)CC)C(=O)/C=C/c3cccs3)sc2c1,5,-3,1,16,.
COc1ccc(NC(=O)CC(C)C)c(OC)c1,-23,-6,0,789*,0
Cc1ccc(C(=O)COC(=O)CNC(=O)c2ccccc2)s1,-2,.,.,-3,.
CCc1nnc(NC(=O)CSc2nnc(COc3ccccc3C)o2)s1,-8,27,1,-9,.
COc1ccccc1CNC(=O)C1CCC(=O)N1C(C)C (stereo not given),.,-16,-24,595*,0
COc1cc(S(=O)(=O)N2CCN(c3ccccc3)CC2)ccc1F,.,-1,0,647*,0
COc1nc(N2CCOCC2)nc(-n2cccc2)n1,1,3,0,-23,.
Cc1sc2nc(CN3CCCCC3)nc(Nc3ccc4c(c3)OCCO4)c2c1C,.,0,1,6,.
COc1ccc(-c2oc3ccc(-c4cc(OC)c(OC)c(OC)c4)cc3c2C(=O)c2ccc(OC)nc2)cc1,2,-10,1,813*,0
COc1cccc(C(=O)N2CCN(S(=O)(=O)Cc3ccccc3)CC2)c1OC,-1,-2,-1,530*,0
CS(=O)(=O)N(CCc1ccccc1)CC(=O)NCc1cccnc1,3,3,0,854*,0
CCC(=O)c1cc(F)c(N2CCN(S(=O)(=O)c3ccc(C)cc3)CC2)cc1C,-1,2,0,-4,.
C=CC(=O)NC1CC2CCC1(C)C2(C)C (stereo not given),-3,2,-1,459*,1
SMILES,ALR H2O2 inh,PfM18AAP inh,HIF act,Mot1-301 SUMO,Yeast Mot1 SUMO
Nc1nc(SCc2nc3scc(-c4cccs4)c3c(=O)[nH]2)n[nH]1,-11,10,1,+,0
Cc1cccc(N2CCN(CCCNC(=O)c3ccc(NC(=O)C4=CSCCO4)cc3)CC2C)c1 (stereo not given),43,-2,-1,445*,0
Cc1cccc(NC(=O)CCc2ccccc2)c1,-2,-2,0,520*,0
O=C(c1cccs1)N(C(=O)c1cccs1)c1ccc(Br)cn1,.,14,4,482*,-3
CCOc1cccc(C(=O)Nc2cc(C)ccc2NC(=O)c2ccco2)c1,.,6,0,.,.
COc1ccc(NC2CC(=O)N(C(C)C)C2=O)cc1 (stereo not given),9,-2,1,507*,0
